# Experimental data: the antibiotic and cytotoxicity screens of Wong et al. (2023)
# The whole screen tested about 39,000 compounds, of which about 3,300 (8.5%) were called active. The list comes from a sample in which actives are over-represented; it also holds similar structures and randomly drawn compounds.
# Test system: HepG2
# Experiment: cytotoxicity call (relative viability < 0.9)
# Details: 10 µM
row,SMILES,cytotoxicity call
1,COc1ccc(NC(=O)Nc2ccc3c(c2)C(=O)N([C@H](C)CO)C[C@H](C)[C@@H](CN(C)S(=O)(=O)c2ccc(C)cc2)OCCCC[C@@H](C)O3)cc1,inactive
2,COc1ccc(NC(=O)Nc2ccc3c(c2)C(=O)N([C@H](C)CO)C[C@H](C)[C@@H](CN(C)CC2CC2)OCCCC[C@@H](C)O3)cc1,inactive
3,C[C@H]1CN([C@@H](C)CO)C(=O)c2cccc(NC(=O)Nc3ccc(C(F)(F)F)cc3)c2O[C@H]1CN(C)Cc1ccc(Cl)c(Cl)c1,inactive
4,O=C(Nc1ccc2c(c1)[C@@H]1C[C@@H](CC(=O)N3CCc4ccccc4C3)O[C@@H](CO)[C@@H]1O2)C1CCOCC1,inactive
5,COC(=O)[C@@H](Cc1ccc(-n2cc(COc3ccccc3/C=C(C)/C=C/C(=O)NO)nn2)cc1)N1CC(/C=C/C2CC2)=C[C@H]1[C@H](O)Cc1ccccc1,inactive
6,CCCN(C)C[C@@H]1OCCCC[C@@H](C)Oc2ccc(NS(C)(=O)=O)cc2C(=O)N([C@H](C)CO)C[C@H]1C,inactive
7,Cc1ccc(S(=O)(=O)Nc2ccc3c(c2)C(=O)N([C@@H](C)CO)C[C@@H](C)[C@H](CN(C)Cc2ccc(Cl)c(Cl)c2)OCCCC[C@@H](C)O3)cc1,inactive
8,C[C@@H]1CN([C@H](C)CO)C(=O)Cc2cc(N(C)C)ccc2O[C@@H]1CN(C)S(=O)(=O)c1ccc(Cl)cc1,inactive
9,NC(=O)c1ccccc1C(N)=O,inactive
10,C[C@H](CO)N1C[C@H](C)[C@H](CN(C)Cc2ccc(Cl)c(Cl)c2)OCc2ccccc2-c2c(n(C)c3ccccc23)C1=O,active
11,C[C@@H]1CCCCO[C@H](CN(C)CC2CC2)[C@@H](C)CN([C@H](C)CO)C(=O)c2cc(NC(=O)Nc3ccccc3)ccc2O1,inactive
12,Cc1[nH]c(=O)[nH]c(=O)c1S(=O)(=O)N1CCC[C@H](C(=O)NCc2ccc3c(c2)OCO3)C1,inactive
13,CC(=O)NCC(=O)N1Cc2nccn2C[C@H](Cn2nc(C)nc2C)C1,inactive
14,C[C@@H]1CN([C@H](C)CO)C(=O)c2cccc(NC(=O)Nc3ccccc3)c2O[C@H]1CN(C)Cc1ccc(C(F)(F)F)cc1,active
15,COC1=C(N)C(=O)c2nc(-c3nc(C(=O)O)c(C)c(-c4ccc(OC)c(OC)c4O)c3N)ccc2C1=O,active
16,Clc1ccc2nc(Cl)cc(-c3ccccc3)c2c1,inactive
17,Cc1noc(C)c1NC(=O)Nc1ccc2c(c1)CC(=O)N([C@H](C)CO)C[C@@H](C)[C@@H](CN(C)Cc1ccc(Cl)c(Cl)c1)O2,inactive
18,C[C@@H]1CN([C@@H](C)CO)C(=O)Cc2cc(NC(=O)NC3CCCCC3)ccc2O[C@H]1CN(C)C(=O)Nc1cccc2ccccc12,inactive
19,C[C@@H](NCCC(c1ccccc1)c1ccccc1)c1ccccc1,active
20,Cc1noc(C)c1S(=O)(=O)N(C)C[C@@H]1OCCCC[C@@H](C)Oc2ccc(NS(C)(=O)=O)cc2C(=O)N([C@H](C)CO)C[C@H]1C,inactive

row,SMILES,cytotoxicity call
1,C[C@H](CO)N1C[C@H](C)[C@@H](CN(C)Cc2ccc(-c3ccccc3)cc2)Oc2ccc(NC(=O)Nc3ccccc3)cc2C1=O,active
2,C[C@@H]1CN([C@@H](C)CO)C(=O)Cc2cc(NC(=O)Nc3ccc4c(c3)OCO4)ccc2O[C@H]1CN(C)Cc1ccc(Oc2ccccc2)cc1,inactive
3,Cc1ccccc1S(=O)(=O)N1C[C@@H](O)COC[C@H]2O[C@H](CC(=O)N3CCC(Cc4ccccc4)CC3)CC[C@@H]21,active
4,O=C(OCC1OC(OC(=O)c2cc(O)c(O)c(OC(=O)c3cc(O)c(O)c(O)c3)c2)C(OC(=O)c2cc(O)c(O)c(OC(=O)c3cc(O)c(O)c(O)c3)c2)C(OC(=O)c2cc(O)c(O)c(OC(=O)c3cc(O)c(O)c(O)c3)c2)C1OC(=O)c1cc(O)c(O)c(OC(=O)c2cc(O)c(O)c(O)c2)c1)c1cc(O)c(O)c(OC(=O)c2cc(O)c(O)c(O)c2)c1 (stereo not drawn),active
5,C[C@@H]1CN([C@H](C)CO)C(=O)c2cc(NS(=O)(=O)c3ccccc3)ccc2O[C@H]1CN(C)S(=O)(=O)c1cn(C)cn1,inactive
6,C[C@@H]1CCCCO[C@H](CN(C)C(=O)Nc2ccc3c(c2)OCO3)[C@H](C)CN([C@@H](C)CO)C(=O)c2cc(NC(=O)c3ccncc3)ccc2O1,inactive
7,C[C@@H]1CN([C@H](C)CO)C(=O)Cc2cc(NC(=O)CCCCCC(=O)Nc3ccccc3N)ccc2O[C@H]1CN(C)Cc1ccc(Oc2ccccc2)cc1,inactive
8,Nc1c(C(=O)O)cnc2nc(N3CCOCC3)nn12,inactive
9,COc1cc2c3cc1Oc1cc(ccc1O)O[C@H]1c4c(cc(OC)c(O)c4Oc4ccc(cc4)C[C@@H]3N(C)CC2)CCN1C,inactive
10,C[C@H](CO)N1C[C@H](C)[C@@H](CN(C)Cc2ccc(C(=O)Nc3ccccc3N)cc2)Oc2ccc(NC(=O)CCC(F)(F)F)cc2CC1=O,inactive
11,C[C@H](CO)N1C[C@H](C)[C@H](CN(C)S(C)(=O)=O)Oc2ccc(NS(C)(=O)=O)cc2CC1=O,inactive
12,CS(=O)(=O)N1C[C@H](O)COC[C@@H]2O[C@@H](CC(=O)NCCc3ccncc3)CC[C@H]21,inactive
13,COc1ccc2c3c([nH]c2c1)[C@@H](CO)N(C[C@]13CCN(CCc2ccccc2)CC1)C(=O)CN1CCOCC1,inactive
14,COc1ccc(NC(=O)N(C)C[C@H]2OCCCC[C@@H](C)Oc3ccc(NS(=O)(=O)c4ccc(C)cc4)cc3C(=O)N([C@@H](C)CO)C[C@H]2C)cc1,inactive
15,COCCNC(=O)C[C@@H]1CC[C@H]2[C@@H](COC[C@@H](O)CN2S(=O)(=O)c2ccccc2F)O1,inactive
16,COc1ccc(CCNC(=O)c2cc3c(=O)n4cccc(C)c4nc3n(CCCN3CCOCC3)c2=N)cc1,active
17,C=C/C=C/[C@H]1C(=C)CN([C@H](Cc2ccc(-n3cc(COc4ccccc4/C=C(C)/C=C/C(=O)NO)nn3)cc2)C(=O)OC)[C@@H]1[C@H](O)Cc1ccccc1,inactive
18,COc1ccc(S(=O)(=O)N(C)C[C@@H]2Oc3c(NC(=O)Nc4cccc5ccccc45)cccc3C(=O)N([C@@H](C)CO)C[C@H]2C)c(OC)c1,active
19,CC[C@@H](C)NCCCCOc1ccc(Cl)cc1C(C)(C)C,active
20,Cn1cnc(CCNC(=O)C[C@H]2CC[C@H]3[C@@H](COC[C@@H](O)CN3C(=O)Nc3ccc(C(F)(F)F)cc3)O2)c1,inactive
